Where “and” joins values, the source holds several entries; their conditions need not be identical. Equal values may be shown once. About 79,000 compounds went through this panel and 15% of them were active in at least one assay; those are over-represented in the sample as a whole. Some compounds were tested as several samples or in several runs, with calls that do not always agree. Calls of active or inactive are those of the source. Rule as the data show it: active = growth inhibition above about 70%; inactive = the rest.
Tests used:
[1] = NCI Yeast Anticancer Drug Screen. Data for the rad52 strain (AID 147);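 also: 0% = growth of vehicle-treated control cultures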; conditions: S. cerevisiae rad52 mutant growth inhibition, stronger effect = higher value
How it was run: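 Growth of repair-deficient yeast cells was compared between compound-treated and vehicle-treated cultures to give percent inhibition.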

[2] = NCI Yeast Anticancer Drug Screen. Data for the wt1 strain (AID 149);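 also: 0% = growth of vehicle-treated wt1 cultures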; conditions: S. cerevisiae wt1 strain (SPY 50644) growth inhibition, stronger effect = higher value
How it was run: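 wt1 strain grown with compound or vehicle; inhibition taken from the growth difference.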

[3] = NCI Yeast Anticancer Drug Screen. Data for the rad50EPP+ strain (AID 151);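 also: 0% = growth of vehicle-treated control cultures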; conditions: S. cerevisiae rad50 mutant strain, stronger effect = higher value
How it was run: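 Measured: growth inhibition of rad50EPP+ yeast. Reference: vehicle-treated controls. Screen uses strains with defined genetic alterations in DNA damage repair or cell cycle control.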

[4] = NCI Yeast Anticancer Drug Screen. Data for the mgt1 strain (AID 153); conditions: S. cerevisiae mgt1 mutant growth inhibition, stronger effect = higher value
How it was run: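 Compounds were applied to mgt1 mutant yeast, and growth was then compared against vehicle-treated control cultures to give percent inhibition.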

[5] = NCI Yeast Anticancer Drug Screen. Data for the rad50 strain (AID 155);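 also: 0% = growth of vehicle-only cultures of the same strain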; conditions: S. cerevisiae rad50 strain growth inhibition, stronger effect = higher value
How it was run: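 DNA repair mutant yeast, compound exposure, growth read-out; inhibition is taken relative to vehicle.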

[6] = NCI Yeast Anticancer Drug Screen. Data for the mec2-1 strain (AID 157); conditions: S. cerevisiae mec2-1 strain, stronger effect = higher value
How it was run: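 Compounds were applied to mec2-1 yeast cells. Their growth was then compared with that of vehicle-treated cultures to give growth inhibition.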

[7] = NCI Yeast Anticancer Drug Screen. Data for the rad14 strain (AID 159);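 also: 0% = growth of vehicle-treated control cultures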; conditions: S. cerevisiae rad14 strain growth inhibition, stronger effect = higher value
How it was run: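 DNA repair-defective yeast, compound-exposed; % growth inhibition derived by comparison with vehicle-treated controls.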

[8] = NCI Yeast Anticancer Drug Screen. Data for the sgs1 mgt1 strain (AID 161);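 also: 0% = growth of cultures given vehicle only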; conditions: S. cerevisiae sgs1 mgt1 strain, stronger effect = higher value
How it was run: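 Percent growth inhibition was derived by comparing compound-exposed mutant yeast with vehicle-exposed cultures. The strain carries alterations in DNA damage repair.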

[9] = NCI Yeast Anticancer Drug Screen. Data for the cln2 rad14 strain (AID 165);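 also: 0% = growth equal to vehicle treated cultures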; conditions: S. cerevisiae cln2 rad14 strain, stronger effect = higher value
How it was run: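 Strain: cln2 rad14 yeast, altered in cell cycle control and DNA damage repair. Read-out: growth inhibition vs vehicle.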

[10] = NCI Yeast Anticancer Drug Screen. Data for the bub3 strain (AID 167); conditions: S. cerevisiae bub3 mutant strain, stronger effect = higher value
How it was run: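 In this screen, a yeast mutant lacking normal mitotic checkpoint function is challenged with compound. Relative growth versus vehicle gives the inhibition value.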

[11] = NCI Yeast Anticancer Drug Screen. Data for the wt2 strain (AID 169);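 also: 0% = growth of vehicle-treated yeast cultures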; conditions: S. cerevisiae wt2 strain growth inhibition, stronger effect = higher value
How it was run: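 Growth of compound-treated yeast is measured and expressed as inhibition relative to vehicle-only controls.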

[12] = NCI Yeast Anticancer Drug Screen. Data for the mlh1 strain (AID 171);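 also: 0% = growth of vehicle-treated control cultures of the same strain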; conditions: S. cerevisiae mlh1 strain growth inhibition, stronger effect = higher value
How it was run: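 Test agents were incubated with yeast bearing a defined DNA damage repair or cell cycle control alteration; values are growth inhibition normalised to vehicle-treated cultures.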

[13] = NCI Yeast Anticancer Drug Screen. Data for the sgs1 strain (AID 173);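 also: 0% = growth of vehicle-only control cultures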; conditions: S. cerevisiae sgs1 mutant, stronger effect = higher value
How it was run: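 Strain with an altered DNA repair or cell cycle pathway exposed to compound. Growth then measured. Value = inhibition versus vehicle control.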

[14] = NCI Yeast Anticancer Drug Screen. Data for the rad18 strain (AID 177); conditions: S. cerevisiae rad18 mutant growth inhibition, stronger effect = higher value
How it was run: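 DNA-repair-defective yeast; compound treatment; growth inhibition scored against vehicle.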

[15] = NCI Yeast Anticancer Drug Screen. Data for the CLN2oe strain (AID 163);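 also: 0% = growth of vehicle-only control cultures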; conditions: S. cerevisiae CLN2oe strain, stronger effect = higher value
How it was run: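 Cells of an engineered yeast line with disturbed cell-cycle regulation are treated with compound. Inhibition of growth is then calculated relative to the vehicle-treated reference.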

[16] = NCI Yeast Anticancer Drug Screen. Data for the mlh1 rad18 strain (AID 175); conditions: S. cerevisiae mlh1 rad18 strain growth inhibition, stronger effect = higher value
How it was run: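 A repair-deficient yeast strain is exposed to test compound, and growth is scored relative to vehicle-treated controls.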

[17] = at 5.0 µM (retest, dose inferred, filed as 0.5)
[18] = at 50.0 µM (retest, dose inferred, filed as 5.0)

Measured: growth inhibition

COc1ccc(C(=O)Oc2ccccc2Br)cc1
active: [8]; [18] 78% | [10]; [18] 75%
inactive: [1]; at 1.2 µM 5% | [1]; at 3.7 µM 6% | [1]; at 11.0 µM 3% | [1]; at 33.0 µM 19% | [1]; at 100.0 µM 44% | [2]; at 1.2 µM -5% | [2]; at 3.7 µM -7% | [2]; at 11.0 µM -10% | [2]; at 33.0 µM -10% | [2]; at 100.0 µM -3% | [3]; at 1.2 µM 13% | [3]; at 3.7 µM 22% | [3]; at 11.0 µM 26% | [3]; at 33.0 µM 35% | [3]; at 100.0 µM 62% | [4]; at 1.2 µM -8% | [4]; at 3.7 µM -5% | [4]; at 11.0 µM -7% | [4]; at 33.0 µM -5% | [4]; at 100.0 µM 25% | [5]; at 1.2 µM 8% | [5]; at 3.7 µM 7% | [5]; [17] 5% | [5]; at 11.0 µM 8% | [5]; at 33.0 µM 28% | [5]; [18] 64% | [5]; at 50.0 µM 6.6% | [5]; at 100.0 µM 62% | [6]; at 1.2 µM -5% | [6]; at 3.7 µM -8% | [6]; [17] -20% | [6]; at 11.0 µM -10% | [6]; at 33.0 µM -7% | [6]; [18] 8% | [6]; at 50.0 µM 5.05% | [6]; at 100.0 µM 20% | [7]; at 1.2 µM 3% | [7]; at 3.7 µM -1% | [7]; at 11.0 µM -1% | [7]; at 33.0 µM 10% | [7]; at 100.0 µM 39% | [8]; [17] 0% | [8]; at 50.0 µM 36.1% | [9]; [17] 0% | [9]; [18] 16% | [9]; at 50.0 µM -16.3% | [10]; at 1.2 µM 3% | [10]; at 3.7 µM 2% | [10]; [17] 18% | [10]; at 11.0 µM -2% | [10]; at 33.0 µM 5% | [10]; at 50.0 µM 32.4% | [10]; at 100.0 µM 19% | [11]; at 1.2 µM -5% | [11]; at 3.7 µM -13% | [11]; at 11.0 µM -11% | [11]; at 33.0 µM -10% | [11]; at 100.0 µM 0% | [12]; at 1.2 µM -1% | [12]; at 3.7 µM 0% | [12]; at 11.0 µM -2% | [12]; at 33.0 µM 8% | [12]; at 100.0 µM 39% | [13]; at 1.2 µM -18% | [13]; at 3.7 µM -13% | [13]; at 11.0 µM -11% | [13]; at 33.0 µM 3% | [13]; at 100.0 µM 36% | [14]; at 1.2 µM 1% | [14]; at 3.7 µM 2% | [14]; at 11.0 µM 1% | [14]; at 33.0 µM 10% | [14]; at 100.0 µM 53%

Cc1nc2c(Br)cc(Br)cc2c(=O)n1-c1ccccc1NC1OCC(O)C(O)C1O (stereo not drawn)
inactive: [1]; at 1.2 µM 1% | [1]; at 3.7 µM 4% | [1]; at 11.0 µM 25% | [1]; at 33.0 µM 44% | [2]; at 1.2 µM -50% | [2]; at 3.7 µM 3% | [2]; at 11.0 µM 9% | [2]; at 33.0 µM 28% | [3]; at 1.2 µM 37% | [3]; at 3.7 µM 36% | [3]; at 11.0 µM 17% | [3]; at 33.0 µM 20% | [3]; at 100.0 µM 8% | [4]; at 1.2 µM 25% | [4]; at 3.7 µM 21% | [4]; at 11.0 µM 20% | [4]; at 33.0 µM 39% | [5]; at 1.2 µM 0% | [5]; at 3.7 µM 6% | [5]; [17] 10% and 17% | [5]; at 11.0 µM 18% | [5]; at 33.0 µM 63% | [6]; at 1.2 µM 7% | [6]; at 3.7 µM 9% | [6]; [17] 10% and 22% | [6]; at 11.0 µM 14% | [6]; at 33.0 µM 38% | [7]; at 1.2 µM 2% | [7]; at 3.7 µM 4% | [7]; at 11.0 µM 16% | [7]; at 33.0 µM 39% | [8]; [17] 12% and 11% | [8]; [18] 13% and 24% | [15]; at 1.2 µM 40% | [15]; at 3.7 µM 35% | [15]; at 11.0 µM 44% | [9]; [17] 40% and -2% | [10]; at 1.2 µM 11% | [10]; at 3.7 µM 5% | [10]; [17] 20% and 14% | [10]; at 11.0 µM 8% | [10]; at 33.0 µM 47% | [12]; at 1.2 µM 0% | [12]; at 3.7 µM 4% | [12]; at 11.0 µM 12% | [12]; at 33.0 µM 36% | [16]; [17] -23% and 18% | [14]; at 1.2 µM 42% | [14]; at 3.7 µM 41% | [14]; at 11.0 µM 41% | [14]; at 33.0 µM 62%
92% (active) and 51% (inactive): [10]; [18]
74% (active) and 68% (inactive): [5]; [18]
91.5% (active) and 60.1% (inactive): [9]; at 50.0 µM
70.8% (active) and 22.4% (inactive): [6]; at 50.0 µM
88.5% (active) and 61.5% (inactive): [8]; at 50.0 µM
active: [1]; at 100.0 µM 97% | [2]; at 100.0 µM 93% | [4]; at 100.0 µM 97% | [5]; at 50.0 µM 94.5% and 89.8% | [5]; at 100.0 µM 96% | [6]; at 100.0 µM 96% | [7]; at 100.0 µM 94% | [15]; at 33.0 µM 72% | [15]; at 100.0 µM 97% | [9]; [18] 95% and 85% | [10]; at 50.0 µM 97.2% and 78.4% | [10]; at 100.0 µM 96% | [12]; at 100.0 µM 92% | [16]; [18] 93% and 74% | [16]; at 50.0 µM 95.2% and 82.2% | [14]; at 100.0 µM 97%
75% (active) and 23% (inactive): [6]; [18]

OC(/C=C/c1ccccc1)(Cc1cc(-c2ccccc2)n[nH]1)c1ccccc1 (stereo not drawn)
inactive: [1]; at 1.2 µM 14% | [1]; at 3.7 µM 14% | [1]; at 11.0 µM 11% | [1]; at 33.0 µM 14% | [1]; at 100.0 µM 9% | [2]; at 1.2 µM 9% | [2]; at 3.7 µM 5% | [2]; at 11.0 µM 7% | [2]; at 33.0 µM 8% | [2]; at 100.0 µM 9% | [3]; at 1.2 µM 12% | [3]; at 3.7 µM 11% | [3]; at 11.0 µM 14% | [3]; at 33.0 µM 13% | [3]; at 100.0 µM 13% | [4]; at 1.2 µM 9% | [4]; at 3.7 µM 12% | [4]; at 11.0 µM 10% | [4]; at 33.0 µM 12% | [4]; at 100.0 µM 13% | [5]; at 1.2 µM 8% | [5]; at 3.7 µM 7% | [5]; [17] -3% | [5]; at 11.0 µM 4% | [5]; at 33.0 µM 11% | [5]; at 100.0 µM 8% | [6]; at 1.2 µM 9% | [6]; at 3.7 µM 11%
active: [5]; [18] 97% | [5]; at 50.0 µM 98.6%
